Measured values taken from PubChem BioAssay (NCI).
Compounds without any hit were thinned out: in the full panel of roughly 79,000, 15% have a hit. Calls of active or inactive are those of the source. Cut-off read from the data, not from the text of the source: active = growth inhibition above about 70%; inactive = the rest.

Assays:
[1] = NCI Yeast Anticancer Drug Screen. Data for the rad52 strain (AID 147);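 note: 0% = growth of vehicle-treated control cultures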; conditions: S. cerevisiae rad52 mutant growth inhibition, active compounds read high
Procedure, shortened: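 Inhibition of yeast growth, referenced to vehicle controls, was the measured output for a strain with defective DNA damage repair.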

[2] = NCI Yeast Anticancer Drug Screen. Data for the wt1 strain (AID 149);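 note: 0% = growth of vehicle-treated wt1 cultures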; conditions: S. cerevisiae wt1 strain (SPY 50644) growth inhibition, active compounds read high
Procedure, shortened: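 Compounds are added to wt1 yeast cultures. Growth is then measured. Inhibition is expressed relative to vehicle-treated controls.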

[3] = NCI Yeast Anticancer Drug Screen. Data for the rad50EPP+ strain (AID 151);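 note: 0% = growth of vehicle-treated control cultures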; conditions: S. cerevisiae rad50 mutant strain, active compounds read high
Procedure, shortened: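 Genetically defined yeast (rad50EPP+, DNA damage repair alteration) is grown with compound, and inhibition of growth is expressed relative to vehicle-treated controls.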

[4] = NCI Yeast Anticancer Drug Screen. Data for the mgt1 strain (AID 153); conditions: S. cerevisiae mgt1 mutant growth inhibition, active compounds read high
Procedure, shortened: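 In the mgt1 strain, test compounds were added and growth inhibition was determined relative to vehicle-treated controls.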

[5] = NCI Yeast Anticancer Drug Screen. Data for the rad50 strain (AID 155);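 note: 0% = growth of vehicle-only cultures of the same strain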; conditions: S. cerevisiae rad50 strain growth inhibition, active compounds read high
Procedure, shortened: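 Inhibition values express reduced yeast growth in compound-treated cultures relative to vehicle-treated controls.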

[6] = NCI Yeast Anticancer Drug Screen. Data for the mec2-1 strain (AID 157); conditions: S. cerevisiae mec2-1 strain, active compounds read high
Procedure, shortened: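 Each compound was tested on mec2-1 yeast, a strain altered in DNA damage repair or cell cycle control. Growth inhibition is reported relative to vehicle.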

[7] = NCI Yeast Anticancer Drug Screen. Data for the rad14 strain (AID 159);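 note: 0% = growth of vehicle-treated control cultures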; conditions: S. cerevisiae rad14 strain growth inhibition, active compounds read high
Procedure, shortened: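 A mutant yeast strain defective in DNA damage repair is treated with compound; inhibition of its growth is scored against untreated, vehicle-exposed cultures.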

[8] = NCI Yeast Anticancer Drug Screen. Data for the sgs1 mgt1 strain (AID 161);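 note: 0% = growth of cultures given vehicle only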; conditions: S. cerevisiae sgs1 mgt1 strain, active compounds read high
Procedure, shortened: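 Mutant yeast exposed to compound; growth scored against vehicle-only wells.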

[9] = NCI Yeast Anticancer Drug Screen. Data for the CLN2oe strain (AID 163);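 note: 0% = growth of vehicle-only control cultures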; conditions: S. cerevisiae CLN2oe strain, active compounds read high
Procedure, shortened: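 First, the altered yeast strain was treated with each compound; second, its growth was measured; finally, inhibition was derived by comparison with vehicle controls.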

[10] = NCI Yeast Anticancer Drug Screen. Data for the cln2 rad14 strain (AID 165);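 note: 0% = growth equal to vehicle treated cultures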; conditions: S. cerevisiae cln2 rad14 strain, active compounds read high
Procedure, shortened: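 Test compounds were added to cln2 rad14 yeast cultures; inhibition of growth was then determined by comparison with vehicle treatment.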

[11] = NCI Yeast Anticancer Drug Screen. Data for the bub3 strain (AID 167); conditions: S. cerevisiae bub3 mutant strain, active compounds read high
Procedure, shortened: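 Steps: expose the mutant yeast strain to compound; grow alongside vehicle-treated cultures; measure growth; express inhibition against the vehicle cultures.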

[12] = NCI Yeast Anticancer Drug Screen. Data for the wt2 strain (AID 169);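 note: 0% = growth of vehicle-treated yeast cultures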; conditions: S. cerevisiae wt2 strain growth inhibition, active compounds read high
Procedure, shortened: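 The panel's yeast strains carry defined changes in DNA repair or cell cycle genes. Each strain is grown with compound, and growth loss is scored relative to vehicle.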

[13] = NCI Yeast Anticancer Drug Screen. Data for the mlh1 strain (AID 171);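 note: 0% = growth of vehicle-treated control cultures of the same strain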; conditions: S. cerevisiae mlh1 strain growth inhibition, active compounds read high
Procedure, shortened: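 Inhibition values reflect reduced yeast growth in the presence of compound, referenced to vehicle controls, using a strain chosen for its alteration in DNA repair or cell cycle control.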

[14] = NCI Yeast Anticancer Drug Screen. Data for the mlh1 rad18 strain (AID 175); conditions: S. cerevisiae mlh1 rad18 strain growth inhibition, active compounds read high
Procedure, shortened: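 Inhibition values reflect reduced growth of mutant yeast versus vehicle-treated controls following compound exposure; the mutations affect DNA damage repair.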

[15] = at 5.0 µM (retest, dose inferred, filed as 0.5)
[16] = at 50.0 µM (retest, dose inferred, filed as 5.0)

Measured: growth inhibition

CO[C@@]1([C@@H](Cl)c2ccccc2)C(=O)N(C)/C(=C\c2ccccc2)C(=O)N1C
inactive: [1]; at 1.2 µM 0% | [1]; at 3.7 µM 1% | [1]; at 11.0 µM 3% | [1]; at 33.0 µM 7% | [1]; at 100.0 µM 8% | [2]; at 1.2 µM 0% | [2]; at 3.7 µM 0% | [2]; at 11.0 µM -2% | [2]; at 33.0 µM -1% | [2]; at 100.0 µM -1% | [3]; at 1.2 µM -1% | [3]; at 3.7 µM -3% | [3]; at 11.0 µM -6% | [3]; at 33.0 µM 0% | [3]; at 100.0 µM 5% | [4]; at 1.2 µM -1% | [4]; at 3.7 µM -1% | [4]; at 11.0 µM -1% | [4]; at 33.0 µM 39% | [4]; at 100.0 µM 50% | [5]; at 1.2 µM 2% | [5]; at 3.7 µM 6% | [5]; [15] -12% | [5]; at 11.0 µM 9% | [5]; at 33.0 µM 11% | [5]; [16] 14% | [5]; at 50.0 µM -7.3% | [5]; at 100.0 µM 15% | [6]; at 1.2 µM -3% | [6]; at 3.7 µM -1% | [6]; [15] -2% | [6]; at 11.0 µM 0% | [6]; at 33.0 µM 4% | [6]; [16] 4% | [6]; at 50.0 µM 11% | [6]; at 100.0 µM 8% | [7]; at 1.2 µM 1% | [7]; at 3.7 µM 3% | [7]; at 11.0 µM 8% | [7]; at 33.0 µM 10% | [7]; at 100.0 µM 11% | [8]; [15] -13% | [8]; at 50.0 µM 43.6% | [9]; at 1.2 µM -1% | [9]; at 3.7 µM 0% | [9]; at 11.0 µM -1% | [9]; at 33.0 µM 5% | [9]; at 100.0 µM 7% | [10]; [15] -8% | [10]; [16] 15% | [10]; at 50.0 µM 36.1% | [11]; at 1.2 µM -1% | [11]; at 3.7 µM -3% | [11]; [15] -11% | [11]; at 11.0 µM 0% | [11]; at 33.0 µM 10% | [11]; [16] 20% | [11]; at 50.0 µM -6.35% | [11]; at 100.0 µM 19% | [12]; at 1.2 µM 2% | [12]; at 3.7 µM 0% | [12]; at 11.0 µM -1% | [12]; at 33.0 µM 48% | [13]; at 1.2 µM 0% | [13]; at 3.7 µM -2% | [13]; at 11.0 µM -1% | [13]; at 33.0 µM 9% | [13]; at 100.0 µM 67% | [14]; [15] -10% | [14]; [16] 10% | [14]; at 50.0 µM 9%
active: [8]; [16] 96% | [12]; at 100.0 µM 79%

COC(=O)c1cnc(Cl)c([N+](=O)[O-])c1
inactive: [1]; at 1.2 µM 17% | [1]; at 3.7 µM 53% | [2]; at 1.2 µM 6% | [2]; at 3.7 µM 15% | [3]; at 1.2 µM 14% | [3]; at 3.7 µM 48% | [4]; at 1.2 µM 2% | [4]; at 3.7 µM 23% | [5]; at 1.2 µM 22% | [6]; at 1.2 µM 5% | [6]; at 3.7 µM 10% | [6]; [15] 41% | [7]; at 1.2 µM 2% | [7]; at 3.7 µM 18% | [7]; at 11.0 µM 39% | [8]; [15] 47% | [9]; at 1.2 µM 0% | [9]; at 3.7 µM 5% | [9]; at 11.0 µM 48% | [10]; [15] 2% | [11]; at 1.2 µM 2% | [11]; at 3.7 µM 7% | [11]; [15] 24%
active: [1]; at 11.0 µM 94% | [1]; at 33.0 µM 98% | [1]; at 100.0 µM 99% | [2]; at 11.0 µM 82% | [2]; at 33.0 µM 99% | [2]; at 100.0 µM 99% | [3]; at 11.0 µM 93% | [3]; at 33.0 µM 98% | [3]; at 100.0 µM 99% | [4]; at 11.0 µM 92% | [4]; at 33.0 µM 99% | [4]; at 100.0 µM 99% | [5]; at 3.7 µM 75% | [5]; [15] 79% | [5]; at 11.0 µM 97% | [5]; at 33.0 µM 99% | [5]; [16] 98% | [5]; at 50.0 µM 99.5% | [5]; at 100.0 µM 99% | [6]; at 11.0 µM 72% | [6]; at 33.0 µM 98% | [6]; [16] 99% | [6]; at 50.0 µM 99.5% | [6]; at 100.0 µM 99% | [7]; at 33.0 µM 97% | [7]; at 100.0 µM 99% | [8]; [16] 99% | [8]; at 50.0 µM 99.3% | [9]; at 33.0 µM 97% | [9]; at 100.0 µM 99% | [10]; [16] 98% | [10]; at 50.0 µM 94.8% | [11]; at 11.0 µM 85% | [11]; at 33.0 µM 98% | [11]; [16] 99% | [11]; at 50.0 µM 98.9% | [11]; at 100.0 µM 99%
